Test results as given in the supplement of paper PMC12669032.

How the values were obtained:
Test in all cases: growth AUC relative to DMSO control (median of replicates) (fraction); higher = more growth (less inhibition), active = hit call of the paper
Conditions in all cases: 20 µM; 24 h;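 active = AUC reduced over 20% with Padj below 0.05 in at least 2 of 3 replicates; inactive = otherwise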
[1] = system: Akkermansia muciniphila
Method in brief: (§1)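 For each compound at 20 µM (1% DMSO), gut bacterial monocultures seeded at OD600 0.05 grew anaerobically in mGAM at 37 °C in round-bottom 96-well plates. Hourly OD600 readings over 24 h gave growth curves whose minimum OD was set to 0. Area under these curves was normalised to the plate median of solvent-only wells, or to row and column medians on the industrial chemical plate. Values are medians of three biological replicates grown on separate days.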

[2] = system: Bacteroides caccae
Method in brief: as §1

[3] = system: Bacteroides clarus
Method in brief: as §1

[4] = system: Bacteroides dorei
Method in brief: as §1

[5] = system: Bacteroides stercoris
Method in brief: as §1

[6] = system: Bacteroides thetaiotaomicron
Method in brief: as §1

[7] = system: Bacteroides uniformis
Method in brief: as §1

[8] = system: Bifidobacterium longum subsp. longum
Method in brief: as §1

[9] = system: Clostridium difficile
Method in brief: as §1

[10] = system: Collinsella aerofaciens
Method in brief: as §1

[11] = system: Coprococcus comes
Method in brief: as §1

[12] = system: Escherichia coli ED1a
Method in brief: as §1

[13] = system: Escherichia coli IAI1
Method in brief: as §1

[14] = system: Eubacterium rectale
Method in brief: as §1

[15] = system: Fusobacterium nucleatum subsp. animalis
Method in brief: as §1

[16] = system: Lactobacillus gasseri
Method in brief: as §1

[17] = system: Lactobacillus paracasei
Method in brief: as §1

[18] = system: Odoribacter splanchnicus
Method in brief: as §1

[19] = system: Parabacteroides distasonis
Method in brief: as §1

[20] = system: Parabacteroides merdae
Method in brief: as §1

Measured: growth AUC

COCCOc1ccccc1S(=O)(=O)NC(=O)Nc1nc(OC)nc(OC)n1
inactive: [1] 1.03 | [2] 0.976 | [3] 0.97 | [4] 0.962 | [5] 0.92 | [6] 1 | [7] 1.02 | [8] 1.06 | [9] 0.984 | [10] 0.908 | [11] 0.987 | [12] 0.959 | [13] 0.97 | [14] 0.983 | [15] 0.983 | [16] 0.88 | [17] 1.02 | [18] 1.08 | [19] 0.978 | [20] 0.94

C=CCc1ccc(O)c(OC)c1
inactive: [1] 0.933 | [2] 0.993 | [3] 1.04 | [4] 1 | [5] 0.975 | [6] 0.967 | [7] 1.03 | [8] 1.01 | [9] 1.01 | [10] 0.973 | [11] 0.971 | [12] 1.03 | [13] 1 | [14] 1.01 | [15] 1 | [16] 0.95 | [17] 0.957 | [18] 0.96 | [19] 0.97 | [20] 0.996

C#CCN(C)c1c(C#N)cnn1-c1nn2c(c1Cl)CCCC2
inactive: [1] 0.903 | [2] 0.935 | [3] 0.931 | [4] 0.987 | [5] 0.851 | [6] 0.933 | [7] 0.914 | [8] 0.995 | [9] 1 | [10] 1.02 | [11] 0.998 | [12] 0.999 | [13] 1.02 | [14] 1.07 | [15] 0.972 | [16] 1.05 | [17] 1.05 | [18] 1.05 | [19] 0.98 | [20] 1.01

CC(CNC(=S)[S-])NC(=S)[S-].[Zn+2] (mixture of isomers)
inactive: [1] 1.05 | [2] 0.937 | [3] 1.02 | [4] 1 | [5] 1.12 | [6] 1.01 | [7] 1.03 | [8] 0.975 | [9] 1 | [10] 0.999 | [11] 1.04 | [12] 0.997 | [13] 0.983 | [14] 1.15 | [15] 1.08 | [16] 0.956 | [17] 1.14 | [18] 0.945 | [19] 1.01 | [20] 1.02

CCOCN(C(=O)C(=O)O)c1c(C)cccc1CC
inactive: [1] 0.978 | [2] 1.01 | [3] 0.989 | [4] 1.02 | [5] 1.02 | [6] 1.01 | [7] 1.01 | [8] 1.01 | [9] 0.986 | [10] 1.02 | [11] 1.01 | [12] 1 | [13] 0.996 | [14] 0.989 | [15] 1.03 | [16] 0.989 | [17] 1.05 | [18] 0.991 | [19] 1.02 | [20] 1.01

Cc1nn(C)c(F)c1C(=O)Nc1ccccc1C(C)CC(C)C (stereo not given)
inactive: [1] 0.94 | [2] 0.97 | [3] 0.959 | [4] 0.988 | [5] 1.04 | [6] 0.968 | [7] 0.947 | [8] 0.992 | [9] 0.982 | [10] 1.02 | [11] 0.985 | [12] 1.02 | [13] 1.01 | [14] 0.932 | [15] 0.977 | [16] 1.03 | [17] 0.97 | [18] 0.899 | [19] 0.96 | [20] 0.946

COc1cc(OC)c(Cl)cc1N
inactive: [1] 0.954 | [2] 0.994 | [3] 0.995 | [4] 1.02 | [5] 1.09 | [6] 1.01 | [7] 1.01 | [8] 0.912 | [9] 1.01 | [10] 1.03 | [11] 1.03 | [12] 1 | [13] 1.01 | [14] 1.03 | [15] 1.14 | [16] 0.969 | [17] 1.04 | [18] 1.04 | [19] 1.02 | [20] 1.04

CCOC(=O)Cc1[nH]nc2ccc(Cl)cc12
inactive: [1] 0.921 | [2] 1.01 | [3] 1.01 | [4] 0.996 | [5] 1.15 | [6] 1.01 | [7] 1.01 | [8] 0.989 | [9] 1 | [10] 0.969 | [11] 0.976 | [12] 1.02 | [13] 1 | [14] 1.03 | [15] 1.08 | [16] 1.02 | [17] 0.917 | [18] 1.08 | [19] 0.983 | [20] 1.03

Oc1ccccc1O
inactive: [1] 0.968 | [2] 1.02 | [3] 1.03 | [4] 1 | [5] 1 | [6] 1.03 | [7] 1.04 | [8] 0.911 | [9] 1.01 | [10] 1.01 | [11] 0.993 | [12] 0.994 | [13] 1.01 | [14] 1 | [15] 1.01 | [16] 1 | [17] 0.995 | [18] 1.08 | [19] 1.02 | [20] 1

CCCNCCOc1c(Cl)cc(Cl)cc1Cl
inactive: [1] 0.946 | [2] 0.972 | [3] 0.979 | [4] 0.985 | [5] 0.898 | [6] 0.979 | [7] 1 | [8] 0.918 | [9] 0.973 | [10] 0.98 | [11] 0.927 | [12] 0.944 | [13] 0.953 | [14] 0.924 | [15] 0.918 | [16] 0.953 | [17] 0.966 | [18] 0.999 | [19] 0.972 | [20] 0.997

Cc1c(Br)c2ccc(F)cc2n1S(=O)(=O)c1ncn(S(=O)(=O)N(C)C)n1
inactive: [1] 0.998 | [2] 1.05 | [3] 1 | [4] 1.01 | [5] 0.997 | [6] 1 | [7] 0.993 | [8] 1.05 | [9] 1.07 | [10] 1.07 | [11] 1.03 | [12] 0.999 | [13] 1.11 | [14] 0.989 | [15] 1.08 | [16] 1.04 | [17] 0.981 | [18] 0.957 | [19] 0.861 | [20] 0.949

CCS(=O)(=O)c1nnc(N(C)C(=O)NC)s1
inactive: [1] 0.883 | [2] 1.02 | [3] 0.977 | [4] 1.01 | [5] 1.03 | [6] 1.01 | [7] 0.995 | [8] 0.995 | [9] 0.974 | [10] 1.06 | [11] 0.938 | [12] 0.984 | [13] 0.99 | [14] 0.976 | [15] 1.01 | [16] 1.04 | [17] 0.851 | [18] 0.992 | [19] 1.06 | [20] 1.01

COC1CCC2(CC1)NC(=O)C(c1cc(C)ccc1C)=C2OC1OC(CO)C(O)C(O)C1O (stereo not given)
inactive: [1] 1.1 | [2] 0.946 | [3] 1.02 | [4] 0.993 | [5] 1.21 | [6] 0.984 | [7] 1.02 | [8] 1 | [9] 1.02 | [10] 1.01 | [11] 1.03 | [12] 1.03 | [13] 1.03 | [14] 1.1 | [15] 1.17 | [16] 0.948 | [17] 1.01 | [18] 0.994 | [19] 1.01 | [20] 1.05

S=C([S-])NCCNC(=S)[S-].[Zn+2]
inactive: [1] 1.16 | [2] 1.05 | [3] 0.989 | [4] 0.999 | [5] 0.983 | [6] 0.978 | [7] 1.03 | [8] 0.995 | [9] 0.972 | [10] 0.992 | [11] 0.994 | [12] 0.998 | [13] 0.992 | [14] 1.1 | [15] 0.978 | [16] 0.966 | [17] 1.01 | [18] 0.999 | [19] 1.01 | [20] 0.974

CCCCOCCOC(=O)COc1ccc(Cl)cc1Cl
active: [19] 0.721
inactive: [1] 1.09 | [2] 0.966 | [3] 0.991 | [4] 0.867 | [5] 0.952 | [6] 0.98 | [7] 0.93 | [8] 0.984 | [9] 0.993 | [10] 0.96 | [11] 0.982 | [12] 0.983 | [13] 0.983 | [14] 1.1 | [15] 0.92 | [16] 0.88 | [17] 0.962 | [18] 0.97 | [20] 0.954
